Laboratory results published in PubChem BioAssay.
The source made the active and inactive calls.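 Rule for the calls, unless noted: active = inhibition at or above 50% at 10 µM; inactive = inhibition below 50%.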

Columns and labels:
[1] = inhibitors of TNFa-induced NFkB p65 translocation, primary screen, imaging, HUVEC, MLSMR starter and 10KST1 sets (AID 438;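 active = inhibition above 20% together with a positive visual image hit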;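 note: compound added about 3h40 before a 20 min TNFalpha stimulation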;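 for inhibition: signal is the nuclear over cytoplasmic p65 intensity ratio per well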); conditions: HUVEC TNFa-induced p65 nuclear translocation; cell count: measured here: nuclei count (cytotoxicity indicator), at 2.08 µM; inhibition: at 2 µM, stronger effect = higher value, 0% TNFa-plus-vehicle, 100% no-TNFa wells
[2] = inhibitors of mutant huntingtin aggregation, primary screen, imaging, exon1htt(103Q)mCFP cells, high-content imaging (AID 483;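 active = visual image review flags a hit and inhibition of aggregation exceeds 20%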;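 note: compound exposure lasted 3 days before fixation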;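 for nuclei count: percent of the per-plate median nuclei count of sample wells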); conditions: exon1htt(103Q)mCFP cell line, aggregate imaging, at 2 µM; inhibition of aggregation: stronger effect = higher value; nuclei count: measured here: cell count, toxicity
[3] = inhibitors of E-selectin induction by TNFa, primary screen, imaging, HUVEC, immunofluorescence, MLSMR starter and 10KST1 sets (AID 487;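 active = visually confirmed hit in the image check and inhibition above 20%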;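 for inhibition: signal is fraction of cell area covered by stained E-selectin grains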;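 for nuclei count: 100% = median nuclei count of all wells on the same plate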); conditions: HUVEC TNFalpha-induced E-selectin immunofluorescence imaging, at 2 µM; inhibition: stronger effect = higher value; nuclei count: measured here: cell number, toxicity
[4] = molecular target: Voltage-gated potassium channel subunit beta-2 (Rattus norvegicus) (UniProt P62483); test: KvBeta enzyme negative modulators, primary screen, biochemical, NADPH fluorescence (AID 622;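 active = fluorescence slope higher than the sample average by over 3 SD, cut at about -0.22 in these data, passing the limit was not always enough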;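 note: slope of raw intensity against log time taken from 70 to 1610 s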); conditions: recombinant KvBeta, 4-cyanobenzaldehyde reduction, at 10 µM, stronger effect = higher value
[5] = molecular target: Voltage-gated potassium channel subunit beta-2 (Rattus norvegicus) (UniProt P62483); test: KvBeta positive modulators, primary screen, biochemical, NADPH fluorescence (AID 623;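 active = NADPH fluorescence slope more negative than the mean of all samples by about 3 SD, 99.7% confidence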;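 note: fluorescence intensity change per second fitted from 20 to 320 s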); conditions: Recombinant KvBeta, NADPH fluorescence decrease slope, 10 min; at 10 µM; stronger effect = lower value
[6] = molecular target: Alpha-2C adrenergic receptor (Homo sapiens) (UniProt P18825); test: modulators of alpha2C/GIRK thallium flux, primary screen, cell-based, HEK293 alpha2C/GIRK1/2 (AID 624;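 active = fluorescence slope after compound addition differing from the mean of all screened samples at 99.7% confidence, in either direction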;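 note: slope of fluorescence ratio to pre-addition baseline per second over 15 to 24 s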); conditions: thallium flux BTC fluorescence, at 10 µM, actives lie on both sides
[7] = inhibitors of Sendai virus-induced IRF3 signaling, primary screen, TLR/RLR signaling modifier project, cell-based, Sendai virus stimulus, luciferase, 10K MLSCN set (AID 602276); conditions: HEK293 RL24 IRF3 luciferase reporter, at 10 µM, stronger effect = higher value;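 note: firefly luciferase from ISG56 promoter only with Renilla not read in this screen; 0% = Sendai virus plus DMSO and 100% = medium plus DMSO without virus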
[8] = inhibitors of poly I:C-induced TLR3 signaling, primary screen, cell-based, poly I:C stimulus, luciferase, 10K MLSCN set (AID 602277;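 active = inhibition of the reporter signal at or above 50%; inactive = inhibition below 50%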); conditions: HEK293-TLR3 RL24 IRF3 luciferase reporter, at 10 µM, stronger effect = higher value

Chain of Alpha-2C adrenergic receptor (Homo sapiens) (P18825 whole entry, looked up): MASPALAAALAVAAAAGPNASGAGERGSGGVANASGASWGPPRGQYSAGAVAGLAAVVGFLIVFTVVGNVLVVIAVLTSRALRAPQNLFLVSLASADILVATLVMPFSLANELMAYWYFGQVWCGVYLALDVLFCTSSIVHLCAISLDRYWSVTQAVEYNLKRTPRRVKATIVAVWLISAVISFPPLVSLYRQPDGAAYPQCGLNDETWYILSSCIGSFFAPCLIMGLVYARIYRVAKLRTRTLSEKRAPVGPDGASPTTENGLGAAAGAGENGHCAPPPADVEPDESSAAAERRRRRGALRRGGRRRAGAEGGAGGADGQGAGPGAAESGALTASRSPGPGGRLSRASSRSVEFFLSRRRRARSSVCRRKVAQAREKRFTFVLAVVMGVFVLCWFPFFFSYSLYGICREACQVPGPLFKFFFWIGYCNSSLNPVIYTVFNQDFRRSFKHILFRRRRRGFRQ
Chain of Voltage-gated potassium channel subunit beta-2 (Rattus norvegicus) (P62483 whole entry, looked up): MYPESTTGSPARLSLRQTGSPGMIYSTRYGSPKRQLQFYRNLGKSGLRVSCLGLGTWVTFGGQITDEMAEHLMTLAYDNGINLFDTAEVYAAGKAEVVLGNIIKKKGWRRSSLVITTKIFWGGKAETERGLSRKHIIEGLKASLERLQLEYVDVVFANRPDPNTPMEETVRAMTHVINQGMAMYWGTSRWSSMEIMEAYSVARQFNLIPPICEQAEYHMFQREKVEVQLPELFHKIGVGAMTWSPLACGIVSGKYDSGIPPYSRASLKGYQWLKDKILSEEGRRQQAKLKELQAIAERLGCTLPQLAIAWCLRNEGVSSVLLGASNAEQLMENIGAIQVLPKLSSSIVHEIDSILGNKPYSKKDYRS

Compound | cell count [1] | inhibition [1] | inhibition of aggregation [2] | nuclei count [2] | inhibition [3] | nuclei count [3] | fluorescence slope [4] | NADPH fluorescence slope [5] | slope [6] | inhibition [7] | inhibition [8]
CCN(CC)c1nc2cc(OC)ccc2cc1C#N | 386 | -7.8% (inactive) | 8.6% (inactive) | 101% | -50.8% (inactive) | 114% | -0.584 (inactive) | -6.9e-06 (inactive) | 0.00563 (inactive) | 12.7% (inactive) | 41% (inactive)
O=C(C1CCC(CNS(=O)(=O)c2cccc3cccnc23)CC1)N1CCCC1 (stereo not drawn) | 711 | 5.5% (inactive) | -15.3% (inactive) | 67.8% | -43.8% (inactive) | 112% | -0.549 (inactive) | -1.6e-05 (inactive) | 0.00608 (inactive) | -0.546% (inactive) | 14.6% (inactive)
CCOC(=O)Cc1csc(NC(=O)CSc2nnc(C3CC3)n2C)n1 | 670 | -11.2% (inactive) | 2.2% (inactive) | 110% | 18.1% (inactive) | 102% | -0.265 (inactive) | -5.6e-05 (inactive) | 0.0044 (inactive) | 10.5% (inactive) | 17.5% (inactive)
CCOC(=O)C1=C(C)NC(=O)NC1c1ccc(Br)s1 (stereo not drawn) | 516 | 1.2% (inactive) | 5.5% (inactive) | 105% | 28.9% (inactive) | 104% | -0.502 (inactive) | -6.2e-05 (inactive) | 0.00543 (inactive) | 11.8% (inactive) | 12.6% (inactive)
CC(C)c1ccc(C(O)c2cnc(C(C)C)n2C)cc1 (stereo not drawn) | 723 | 6.9% (inactive) | -27.2% (inactive) | 50.5% | -93.9% (inactive) | 106% | -0.552 (inactive) | -3.1e-05 (inactive) | 0.00678 (inactive) | -10.5% (inactive) | -5.66% (inactive)
CC1Cc2ccccc2N1C(=O)c1cnsn1 (stereo not drawn) | 623 | -4.5% (inactive) | -10.5% (inactive) | 103% | -138% (inactive) | 111% | -0.489 (inactive) | -0.000237 (inactive) | 0.00637 (inactive) | -9.05% (inactive) | -3.1% (inactive)
COc1ccc(C(=O)COC(=O)CCn2nnc(-c3cccs3)n2)cc1 | 237 | 2.2% (inactive) | 20% (inactive) | 78.6% | 56.4% (inactive) | 73.7% | -0.426 (inactive) | 1.6e-05 (inactive) | 0.00571 (inactive) | -6.55% (inactive) | -7.1% (inactive)
O=C(O)CCCc1nc(-c2ccccc2)no1 | 726 | -1.7% (inactive) | -4.5% (inactive) | 91.6% | 22.1% (inactive) | 108% | -0.447 (inactive) | 1.4e-05 (inactive) | 0.00583 (inactive) | 16.6% (inactive) | 20.7% (inactive)
CN(CC(=O)Nc1ccc(F)c(Cl)c1)S(=O)(=O)c1cccc2nsnc12 | 615 | -19.8% (inactive) | 5.8% (inactive) | 64.7% | -18.3% (inactive) | 108% | -0.34 (inactive) | -3.5e-05 (inactive) | 0.00478 (inactive) | -14.7% (inactive) | 98.7% (active)
CCCCN(C)Cc1c(O)ccc2c(-c3ccccc3)cc(=O)oc12 | 303 | 0.3% (inactive) | 5% (inactive) | 103% | -26.5% (inactive) | 96.4% | -0.158 (active) | -2.3e-05 (inactive) | 0.00475 (inactive) | -3.57% (inactive) | 28.4% (inactive)
CCn1c(CCNC(=O)c2cccs2)nnc1SCC(=O)c1ccc(OC)cc1 | 263 | 0.8% (inactive) | -4.7% (inactive) | 99.7% | -94.1% (inactive) | 115% | -0.398 (inactive) | 2.4e-05 (inactive) | 0.00289 (inactive) | -4.44% (inactive) | -7.83% (inactive)
CC(=O)Nc1cccc(NC(=O)CSc2nn3c(=O)c(C)nnc3s2)c1 | 577 | 5.2% (inactive) | 9.9% (inactive) | 97.9% | -0.3% (inactive) | 95.8% | -0.454 (inactive) | -5.9e-05 (inactive) | 0.00534 (inactive) | 2.45% (inactive) | 20.4% (inactive)
COc1ccc(C2CC(c3ccc(C)cc3)Nc3ncnn32)cc1 (stereo not drawn) | 615 | -0.2% (inactive) | -9.1% (inactive) | 107% | 30.7% (inactive) | 98.3% | -0.524 (inactive) | -2.3e-05 (inactive) | 0.00685 (inactive) | 7.28% (inactive) | 16.4% (inactive)
CN1CC(=O)N(CC(=O)NCCc2ccc(F)cc2)c2ccccc2C1=O | 214 | 21% (inactive) | 16.8% (inactive) | 110% | -1.2% (inactive) | 90.4% | -0.602 (inactive) | -2.2e-05 (inactive) | 0.0102 (inactive) | 10.8% (inactive) | 9.93% (inactive)
O=C(Cn1ncc2c(=O)oc3ccccc3c21)Nc1nc2ccccc2s1 | 313 | -0.7% (inactive) | 1.3% (inactive) | 96.3% | -282% (inactive) | 90.7% | -0.537 (inactive) | -8.1e-05 (inactive) | 0.00615 (inactive) | 15.6% (inactive) | 17% (inactive)
CCOC(=O)Nc1ccc2c(CN3C(=O)NC4(CCCC4)C3=O)cc(=O)oc2c1 | 744 | 3.5% (inactive) | -24.7% (inactive) | 99.9% | -149% (inactive) | 153% | -0.229 (inactive) | -2.4e-05 (inactive) | 0.00554 (inactive) | 0.299% (inactive) | -13.9% (inactive)
CCc1ccc(NC(=O)CS(=O)CC(=O)NC(C)CCc2ccco2)cc1 (stereo not drawn) | 388 | 0.6% (inactive) | 18.9% (inactive) | 94.8% | -203% (inactive) | 116% | -0.484 (inactive) | -1.8e-05 (inactive) | 0.00694 (inactive) | 5.19% (inactive) | 13.9% (inactive)
CCC(C)NCC(O)COCc1ccc(Cl)cc1 (stereo not drawn) | 296 | -2% (inactive) | -4% (inactive) | 98.9% | -9.3% (inactive) | 86.6% | -0.484 (inactive) | -5.9e-06 (inactive) | 0.00563 (inactive) | 15.4% (inactive) | 20.9% (inactive)
COc1ccc(-n2c(COc3cccc(C)c3)nnc2SCC(=O)NCc2ccco2)cc1 | 707 | -6.3% (inactive) | 5.1% (inactive) | 100% | -54.8% (inactive) | 100% | -0.596 (inactive) | -6.6e-05 (inactive) | 0.00613 (inactive) | -3.09% (inactive) | 10.9% (inactive)
CN1CCc2c(sc3c2C(=O)NC(c2cccc(OC(=O)c4cccs4)c2)N3)C1 (stereo not drawn) | 497 | -2.5% (inactive) | -4.1% (inactive) | 101% | -21.9% (inactive) | 108% | -0.422 (inactive) | -4.2e-05 (inactive) | 0.00392 (inactive) | -5.69% (inactive) | 10.3% (inactive)
Cc1cc(C)n(-c2ccc(N3CCOCC3)nn2)n1 | 610 | -5.2% (inactive) | -8.5% (inactive) | 100% | -27.5% (inactive) | 120% | -0.4 (inactive) | -7.8e-06 (inactive) | 0.0039 (inactive) | -5.9% (inactive) | -11.9% (inactive)
Cn1c(SCc2ccccc2)nnc1C1CCCNC1 (stereo not drawn) | 784 | -2.3% (inactive) | 0.6% (inactive) | 100% | 10.3% (inactive) | 125% | -0.327 (inactive) | 1.3e-05 (inactive) | 0.00512 (inactive) | 10.3% (inactive) | 15.2% (inactive)
Cc1ccc(N(C(=O)C2CCC(=O)N2)C2(C(=O)NC3CCCCC3)CCCCC2)cc1 (stereo not drawn) | 690 | 11.9% (inactive) | 22.8% (inactive) | 85.5% | -16.1% (inactive) | 84.9% | -0.558 (inactive) | 3.4e-05 (inactive) | 0.00517 (inactive) | -4.63% (inactive) | 5.62% (inactive)
COc1ccc(CC(=O)Nc2ccc(OC)c(NC(=O)c3ccco3)c2)cc1 | 580 | 22% (active) | 4% (inactive) | 99.6% | -70.8% (inactive) | 146% | -0.417 (inactive) | 9.4e-05 (inactive) | 0.00901 (inactive) | -27.5% (inactive) | -49.2% (inactive)
CCOC(=O)c1cccc(NC(=O)CSc2nnc(C3CCCCC3)n2C)c1 | 291 | -10.5% (inactive) | 7.3% (inactive) | 117% | 18% (inactive) | 113% | -0.586 (inactive) | -3.6e-05 (inactive) | 0.00599 (inactive) | 12.9% (inactive) | 17.5% (inactive)
COc1ccc(S(=O)(=O)N2CCCC2C(=O)Nc2ccc(O)cc2)cc1 (stereo not drawn) | 601 | 7.1% (inactive) | -21.9% (inactive) | 110% | -23.4% (inactive) | 111% | -0.535 (inactive) | -2e-05 (inactive) | 0.00566 (inactive) | 1.14% (inactive) | 12.2% (inactive)
COc1ccc(C(c2sc3nc(C)nn3c2O)N2CCCCC2)cc1 (stereo not drawn) | 639 | -6.4% (inactive) | -33.8% (inactive) | 114% | -42.5% (inactive) | 108% | -0.603 (inactive) | -4.6e-05 (inactive) | 0.00737 (inactive) | 8.51% (inactive) | 27.4% (inactive)
Cc1ccc(C)n1-n1c(C)nc2sc(-c3ccccc3)cc2c1=O | 419 | -0.6% (inactive) | -8.2% (inactive) | 85.3% | -143% (inactive) | 109% | -0.363 (inactive) | 3.8e-06 (inactive) | 0.00611 (inactive) | -68% (inactive) | -272% (inactive)
